ERK AVP inh: qHTS Assay for Inhibitors of the ERK Signaling Pathway using a Homogeneous Screening Assay; 0.99% of 72,000 active; Potency, µM (highest dose often 57.5 µM), inactives show top-dose activity, negative = inhibition, actives largely listed as inhibitors; HEK293-V1b, vasopressin-stimulated pERK AlphaScreen; also: potency is read from the fitted curve at half-maximal effect; % is scaled to controls: 0 for no effect and ±100 for the full control effect; nearly all actives have a fitted effect of over 55% in size
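HEK293 cells stably expressing V1b receptor, preincubated 30 min at 37 °C with compound, then stimulated 5 min with 25 nM vasopressin. Phospho-ERK by AlphaScreen SureFire after 5 h RT; normalized to DMSO and vasopressin; AC50 by Hill fit.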
HBB splicing: qHTS Assay for Modulators of Hemoglobin Beta Chain Splicing; HBB splicing reporter cell assay, activation; EGFP reporter with mutant IVS2-654 intron; response scale: normalised to 500 nM splice-correcting PNA; Potency, µM (top dose mostly 46.1 µM), inactives show at the top dose activation, most hits filed as activators; 0.06% of 65,000 active; also: potency is read from the fitted curve at half-maximal effect; 0% is about no effect
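HeLa cells stably expressing EGFP interrupted by mutant beta-globin intron 2 (IVS2-654), 500/well in 2% FCS. Treated with compound for 2 days at 37C. Splicing correction scored as total well GFP intensity (488 nm excitation, 500-520 nm emission); 500 nM antisense PNA served as control.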
GFP derepression: qHTS Assay for Epigenetic Modulators | mouse C127i GFP locus derepression, cytometry, 30 h | AID 597, 2007 | Potency, µM (doses to about 46.1 µM), for the others: at the highest dose GFP derepression (activation) | 0.09% of 68,000 active; also: % of control where 0% means no effect
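Murine C127i mammary cells carrying a silenced, stably integrated CMV-driven GFP reporter were treated with compound for 30 hours at 37 C. After PBS washes, GFP-positive cells were counted by laser-scanning microplate cytometry.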
HEK293 cAMP cs: qHTS Assay for Agonists of the Thyroid Stimulating Hormone Receptor: Activators of Intracellular cAMP Concentrations in Parental HEK 293 | parental HEK293 CNG cAMP sensor, membrane potential fluorescence | Potency, µM (series often up to 57.1 µM), for inactives: at the top dose activation, actives largely listed as activators | 2.5% of 73,000 active | AID 938, 2007; also: potency is read from the fitted curve at half-maximal effect; % of control where 0% means no effect; nearly all actives have a fitted effect of over 55% in size
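Parental HEK 293 cells stably expressing a cAMP-gated CNG channel were loaded with membrane potential dye containing 100 uM RO 20-1724 for 60 min. Compound added for 30 min; depolarization read as fluorescence intensity at 590 nm.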
Ub-GFP proteasome: Ubiquitin-GFP Assay; Ubiquitin-GFP reporter cells, proteasome inhibition, GFP fluorescence; response scale: untreated = 0%, 10 µM MG-132 = 100%; Potency, µM (highest dose often 45.9 µM), without a hit: at the top dose activation (GFP accumulation), usual class: activators; 67,000 tested, under 10 active; active = well fitted activation curve with a large enough effect, not every such curve was filed as active; inconclusive = small, poorly fitted or top-dose-only effect, or another doubt; inactive = no such curve, though single readings can be large or run the other way; also: potency is read from the fitted curve at half-maximal effect
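U2OS Ub(G76V)-GFP reporter; O/N plating, 0.5% FBS; cpd 46 uM–2.9 nM, 4 h, 37 °C; GFP+ cell count, 488/515 nm; norm. to basal vs 10 uM MG-132; CRC fit.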
TSHR ag: qHTS Assay for Agonists of the Thyroid Stimulating Hormone Receptor | Potency, µM (top dose mostly 57.1 µM), for the others: at the top dose activation, most hits filed as activators | 0.48% of 73,000 active | HEK293-CNG-TSHR cells (CNG channel as cAMP sensor), membrane potential dye, cAMP; active = well fitted activation curve with a large enough effect in the main read-out, with a control signal flat, not every such curve was filed as active; inconclusive = small, poorly fitted or top-dose-only effect, or a change in a side signal; inactive = no such curve, though single readings can be large or run the other way; % of control where 0% means no effect;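 also: the control signal comes from parental cells without the receptor; potency is read from the fitted curve at half-maximal effect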
Target sequence (P16473 whole entry, looked up): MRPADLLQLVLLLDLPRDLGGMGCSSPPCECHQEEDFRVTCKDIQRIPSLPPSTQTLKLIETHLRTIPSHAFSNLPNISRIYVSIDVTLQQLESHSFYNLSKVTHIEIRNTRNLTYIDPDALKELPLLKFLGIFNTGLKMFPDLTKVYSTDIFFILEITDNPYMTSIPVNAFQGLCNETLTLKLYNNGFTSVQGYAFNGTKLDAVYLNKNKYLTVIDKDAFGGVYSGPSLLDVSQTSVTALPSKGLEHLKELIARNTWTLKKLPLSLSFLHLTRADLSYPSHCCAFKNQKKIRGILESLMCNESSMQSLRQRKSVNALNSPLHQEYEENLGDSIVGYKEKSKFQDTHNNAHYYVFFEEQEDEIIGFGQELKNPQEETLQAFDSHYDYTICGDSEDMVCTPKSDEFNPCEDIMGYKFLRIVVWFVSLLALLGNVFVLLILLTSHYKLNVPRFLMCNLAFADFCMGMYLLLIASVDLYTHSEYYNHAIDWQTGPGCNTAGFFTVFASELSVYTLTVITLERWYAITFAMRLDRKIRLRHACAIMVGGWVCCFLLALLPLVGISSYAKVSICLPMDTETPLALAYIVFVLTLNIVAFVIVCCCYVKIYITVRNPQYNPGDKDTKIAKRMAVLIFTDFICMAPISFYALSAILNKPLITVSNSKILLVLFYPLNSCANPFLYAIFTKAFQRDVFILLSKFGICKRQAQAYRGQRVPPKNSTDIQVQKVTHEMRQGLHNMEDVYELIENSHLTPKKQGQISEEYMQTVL
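HEK 293 cells stably expressing TSHR and a cAMP-gated CNG channel; parental CNG-only cells as counterscreen. Cells preloaded 60 min with membrane potential dye plus 100 uM RO 20-1724, then compound 30 min; fluorescence read at 590 nm.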
Active calls of the source: *; ? = inconclusive; . = not tested or not shown; [ ] = dose if it differs, or a comment. Shown are actives, neighbours in structure and some others; about 3.8% of the full set was active somewhere. Unless noted, calls follow the shape of the dose curve; as a rule, active = well fitted curve in the direction sought with a large enough effect; inconclusive = small, poorly fitted or top-dose-only effect, or another doubt; inactive = no such curve, though single readings can be large; an effect the other way counts as inactive or inconclusive.

SMILES	ERK AVP inh	HBB splicing	GFP derepression	HEK293 cAMP cs	Ub-GFP proteasome	TSHR ag
C#CCCCCCCCCCCCC(=O)CC(O)COC(C)=O (stereo not given)	-21%	.	.	.	.	.
Cc1cc(C)n(-c2nc3ccccc3nc2N2CCCCCC2)n1	145%	9%[1.84 µM]	-3%	20µM*	-6%	?
Cc1ccc(-n2c3c(cc(C(=O)NCc4ccco4)c2=O)C(=O)CC(C)(C)C3)cc1	19%	1%[0.0738 µM]	-2%	21%[11.4 µM]	-12%[9.17 µM]	4µM*
COc1ccc(-c2nc3cncnc3n(-c3ccccc3)c2=O)cc1	-20%	2%	8%[9.22 µM]	5%	2%	6%
COc1ccc(C2=Nn3c(nnc3-c3ccccn3)SC2)cc1OC	.	.	-4%[20.6 µM]	.	.	.
O=C1c2ccccc2C(Cc2ccncc2)(Cc2ccncc2)c2ccccc21	-8%	.	0%	3.2µM*	4%	?
Cc1nc2cnc(N3CCN(C)CC3)nc2n(CCc2ccccc2)c1=O	-26%	1%	0%[9.22 µM]	?	4%	?
CCOC(=O)c1ccccc1NC(=O)CSc1ncc(C(=O)OCC)c(N)n1	22%	.	-1%	20µM*	-4%	?
COc1cccc(-n2c(COc3ccc(C)cc3)nnc2SCC(N)=O)c1	-4%	.	0%	2%	-5%	0%
CC(=O)CCc1ccccc1	14%	1%	.	18%	.	1%
CCNc1ncc2nc(-c3ccc(OC)cc3)c(=O)n(CCc3ccccc3)c2n1	?	1%	-4%[9.22 µM]	?	-6%	?
CCc1c(O)nc(SCC(=O)Nc2ccc3c(c2)CCC3)[nH]c1=O	-25%	0%[57.5 µM]	4%	25µM*	4%	?
O=C(c1ccccc1CCc1ccccc1)N1CCN(c2ccccn2)CC1	-34%	-2%	3%	16µM*	-3%	?
CCOC(=O)c1[nH]c(C)c(C(=O)c2cc(F)ccc2F)c1C	20µM*	-2%	6%	12%	-6%	32µM*
CCNC(=O)[C@@H]1O[C@@H](n2cnc3c(N)nc(NCCc4ccc(CCC(=O)O)cc4)nc32)[C@H](O)[C@@H]1O	-28%	0%	1%	13%	-6%	.
Clc1ccccc1-c1nn2c(Cn3cnc4ccccc43)nnc2s1	-24%	0%[57.5 µM]	0%	27%	-3%	3.2µM*
Fc1cccc(CSc2ncnc3c2ncn3[C@H]2CCCS2)c1	-4%[11.5 µM]	5%[9.22 µM]	0%[9.22 µM]	-2%[11.4 µM]	0%[9.17 µM]	2%[11.4 µM]
COc1cccc(N(C(=O)c2cccs2)c2nc3ccccc3s2)c1	-6%	0%	2%	13µM*	5%	?
CC(C)CCn1c(SCc2ccc(Cl)cc2)nc2c1c(=O)[nH]c(=O)n2C	?	-1%[0.369 µM]	-2%	10µM*	.	?
O=C(O)C[C@H](Nc1ccccc1)C(=O)O	-16%[11.5 µM]	3%[9.22 µM]	0%[9.22 µM]	7%[11.4 µM]	-2%[9.17 µM]	-4%[11.4 µM]
CC(C)(C)n1nnnc1C(c1ccccc1)N1CCc2ccccc2C1 (stereo not given)	-2%	0%[57.5 µM]	2%	?	3%	?
O=C(OCc1nnc(-c2ccccc2)o1)C1=COCCO1	8%	-1%[57.5 µM]	1%	4%	5%	1%
COc1ccc2[nH]cc(CCNc3nc(-c4ccc(N(C)C)cc4)nc4ccccc34)c2c1	?	2%	2%[9.22 µM]	-38%	8%	?

Screening results deposited in PubChem BioAssay by National Center for Advancing Translational Sciences (NCATS).
